Experimental data as given in PubChem BioAssay (NCI).
About 83,000 compounds went through this panel and 20% of them were active in at least one assay; those are over-represented in the sample as a whole.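 A percent growth of 40 corresponds to 60% growth inhibition; 0 means no net growth; -100 means all cells died. Active threshold: below 10.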 A number with no mark means an inactive call. Calls of active or inactive are those of the source.

Experiments:
Experiment in all cases: NCI-60 one-dose screen, 48 h (100 = growth as untreated, 0 = no growth, -100 = all killed)
Conditions in all cases: 10 µM unless noted
[1] = tested on: SK-MEL-2 melanoma
[2] = tested on: EKVX NSCLC
[3] = tested on: SN12C renal
[4] = tested on: UO-31 renal
[5] = tested on: TK-10 renal
[6] = tested on: ACHN renal
[7] = tested on: CAKI-1 renal
[8] = tested on: A498 renal
[9] = tested on: CCRF-CEM leukemia
[10] = tested on: MOLT-4 leukemia
[11] = tested on: SR leukemia
[12] = tested on: RPMI-8226 leukemia
[13] = tested on: OVCAR-8 ovarian
[14] = tested on: OVCAR-5 ovarian
[15] = tested on: OVCAR-4 ovarian
[16] = tested on: SK-OV-3 ovarian
[17] = tested on: IGROV1 ovarian
[18] = tested on: OVCAR-3 ovarian
[19] = tested on: HS 578T breast
[20] = tested on: NCI/ADR-RES ovarian

Structure (SMILES)	growth [1]	growth [2]	growth [3]	growth [4]	growth [5]	growth [6]	growth [7]	growth [8]	growth [9]	growth [10]	growth [11]	growth [12]	growth [13]	growth [14]	growth [15]	growth [16]	growth [17]	growth [18]	growth [19]	growth [20]
CN(C)c1ncnc2c1ccn2C1OC(CO)C(O)C1O (stereo not given)	54.9%	60.5%	17.8%	24.8%	40.9%	32.3%	34.7%	68%	10.7%	9% (active)	89.5%	83.7%	0.899% (active)	39.5%	33.3%	33.7%	-0.957% (active)	25.9%	17.5%	1.88% (active)
O=c1[nH]c2ccc(Br)cc2c2c1C(c1ccc(Cl)cc1)c1c(ncn3nc(-c4ccco4)nc13)O2 (stereo not given)	89.1%	48.8%	74.3%	35%	110%	65.4%	46.3%	59.6%	73.9%	88.1%	62.3%	58.4%	79.3%	73.6%	67.5%	59.8%	44%	81.7%	35.6%	88.2%
CCn1c2ccccc2c2cc(NC(=O)Nc3ccc([N+](=O)[O-])cc3C)ccc21	53%	62.3%	55.6%	23.6%	53.8%	31.9%	-4.18% (active)	65.7%	9.61% (active)	17.9%	-2.84% (active)	-21.4% (active)	49.9%	57.9%	44.2%	74.9%	43%	-2.64% (active)	52.7%	23.1%
CCCCCc1cc[n+](CC(=O)c2ccc([N+](=O)[O-])cc2)cc1	49.3%	72.8%	90.9%	72.1%	74.6%	103%	113%	101%	89.2%	100%	73.2%	45.1%	77%	109%	26.3%	93.9%	110%	58.8%	106%	110%
CCOC(=O)c1c(NS(=O)(=O)c2ccc(C)cc2)sc2c1CCC1(C2)OCCO1	90.3%	94.6%	95.1%	82.6%	120%	95.1%	85.1%	98%	96.2%	85.8%	94.3%	86.7%	95.7%	88.8%	91.4%	90.1%	109%	103%	81.3%	98%
CC(=O)Oc1csc(N(C(C)=O)c2cc(C(=O)O)cc(C(=O)O)c2)n1	106%	76.2%	98.8%	92.7%	105%	104%	101%	70.5%	1.74% (active)	109%	114%	43.3%	104%	101%	90.4%	111%	101%	105%	95.3%	99.2%
COc1ccc(/C=N\NC(=O)CN2CCN(c3cc4c(cc3F)c(=O)c(C(=O)N/N=C/c3ccc(OC)c(OC)c3)cn4C3CC3)CC2)cc1OC	-24.8% (active)	55%	-8.5% (active)	85%	65.1%	102%	88.2%	89.1%	9.85% (active)	5.8% (active)	3.52% (active)	4.84% (active)	13.3%	26.4%	-2.98% (active)	17.1%	4.1% (active)	-5.57% (active)	-4.8% (active)	100%
Brc1cccc(-c2cc(-c3ccc4c(c3)OCCCO4)[nH]n2)c1	46.1% [25 µM]	54.7% [25 µM]	62.7% [25 µM]	60.1% [25 µM]	71.1% [25 µM]	75.8% [25 µM]	39.6% [25 µM]	70% [25 µM]	57.5% [25 µM]	56.8% [25 µM]	41.7% [25 µM]	57.2% [25 µM]	69.3% [25 µM]	63% [25 µM]	68.1% [25 µM]	53.1% [25 µM]	46.8% [25 µM]	48.7% [25 µM]	71.1% [25 µM]	22.1% [25 µM]
COc1cc(/C=N\NC(=O)CN2CCN(c3cc4c(cc3F)c(=O)c(C(=O)N/N=C/c3cc(OC)c(OC)c(OC)c3)cn4C3CC3)CC2)cc(OC)c1OC	-26.2% (active)	55.2%	-25.8% (active)	71.8%	64.2%	93.7%	77.7%	46.6%	4.32% (active)	0.748% (active)	2.97% (active)	0.709% (active)	22.4%	19.6%	-17.7% (active)	19.2%	-16.6% (active)	-75.2% (active)	-0.587% (active)	103%
CC(C)(C)n1cc(-c2ccnc(NCCNS(=O)(=O)c3ccc(Cl)cc3)c2)c(-c2cccc(O)c2)n1	74.3%	60.2%	61.6%	49.6%	108%	76.8%	71.8%	69.4%	50.3%	31.9%	24.9%	23.8%	65.1%	80.9%	53.5%	90.4%	79.1%	72.5%	66%	68.2%
Clc1cccc(-c2cc(-c3ccc4c(c3)OCCO4)[nH]n2)c1	17.9% [25 µM]	24.3% [25 µM]	36.3% [25 µM]	44.2% [25 µM]	61% [25 µM]	44.7% [25 µM]	29% [25 µM]	6.47% [25 µM] (active)	17.9% [25 µM]	25.8% [25 µM]	29.3% [25 µM]	21.4% [25 µM]	38.2% [25 µM]	37% [25 µM]	68.3% [25 µM]	45.6% [25 µM]	39.9% [25 µM]	12.8% [25 µM]	47% [25 µM]	3.35% [25 µM] (active)
N#Cc1c(Nc2ccccc2)nc2n(c1=O)-c1ccccc1Sc1ccccc1-2	86.9%	73%	77.7%	53.4%	105%	68.3%	70.8%	90.2%	63.4%	51.9%	59.6%	66.7%	74.9%	110%	58.4%	94.8%	64.1%	69.4%	97.9%	85.5%
CCOC(=O)CN1/C(=N/c2sc3c(c2C(=O)OCC)CCN(C(=O)OCC)C3)SC(=O)/C1=C\C(=O)OC	97.9%	93.1%	85.7%	73.6%	99%	95%	86.6%	93.3%	27.7%	53.8%	29.8%	-28.8% (active)	75.2%	89.9%	86.8%	111%	92.1%	92.1%	82.7%	87%
CCOC(=O)c1c(/N=C2\SC(=O)/C(=C\C(=O)OC)N2NC)sc2c1CCN(C(=O)OCC)C2	92.5%	89.1%	98.9%	87%	121%	102%	103%	110%	101%	106%	103%	95.3%	103%	102%	99.1%	109%	102%	106%	103%	103%
CCOC(=O)C1CCNC(=O)C1=O (stereo not given)	107%	122%	97.3%	94.2%	103%	105%	97.8%	110%	93.7%	96.6%	88.9%	96.8%	110%	104%	119%	117%	130%	122%	119%	105%
